Assay outcomes as filed in PubChem.
G9a block – qHTS Assay for Inhibitors of Histone Lysine Methyltransferase G9a; Histone-lysine N-methyltransferase EHMT2 (Homo sapiens), Q96KQ7; G9a H3K9 monomethylation, AlphaScreen, 2 h; Potency, µM (highest dose often 102 µM), for the others: at the top dose activity, negative = inhibition, actives largely listed as inhibitors; 350,000 compounds, 8.8% hits; AID 504332, 2011; note: % is set by controls: 0 for no effect and ±100 for the full control effect; nearly all actives have a fitted effect of over 75% in size
Target sequence (Q96KQ7 913-1193 limits assumed): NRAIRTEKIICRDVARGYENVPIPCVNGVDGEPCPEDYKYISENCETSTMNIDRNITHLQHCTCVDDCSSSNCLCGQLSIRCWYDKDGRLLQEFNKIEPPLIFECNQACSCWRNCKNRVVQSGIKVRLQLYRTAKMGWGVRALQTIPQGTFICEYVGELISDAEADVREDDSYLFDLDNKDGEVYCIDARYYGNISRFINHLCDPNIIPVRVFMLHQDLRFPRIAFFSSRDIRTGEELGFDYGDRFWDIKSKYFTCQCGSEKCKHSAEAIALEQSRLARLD
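G9a (20 nM) preincubated 15 min RT with compounds, then 500 nM biotinylated H3K9 peptide and 20 uM SAM added; 2 h RT reaction. Monomethyl-H3K9 product detected by AlphaScreen with anti-H3K9me1 antibody, streptavidin donor and anti-rabbit IgG acceptor beads.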
JMJD2A Tudor inh – qHTS Assay for Inhibitors of JMJD2A-Tudor Domain; Lysine-specific demethylase 4A (Homo sapiens), O75164; AlphaScreen JMJD2A-Tudor / H3K4me3 peptide binding; Potency, µM (doses to about 114 µM), inactives show top-dose activity change, negative = inhibition, actives largely listed as inhibitors; 390,000 compounds, 4.4% hits; AID 504339, 2011; note: % is set by controls: 0 for no effect and ±100 for the full control effect; nearly all actives have a fitted effect of over 50% in size
PLK1 PBD block – qHTS for Inhibitors of PLK1-PDB (polo-like kinase 1 - polo-box domain): Primary Screen. 360,000 compounds, 2.8% hits. Serine/threonine-protein kinase PLK1 (Homo sapiens), P53350. Potency, µM, without a hit: max response, negative = inhibition, actives largely listed as inhibitors. AID 720504, 2013. Plk1 PBD binding of FITC phosphopeptide, fluorescence polarization; note: series mostly up to about 57 µM; % is set by controls: 0 for no effect and ±100 for the full control effect; nearly all actives have a fitted effect of over 65% in size
HP1b binding inh – HTS for Inhibitors of HP1-beta Chromodomain Interactions with Methylated Histone Tails | Potency, µM (doses to about 114 µM), for inactives: top-dose activity change, negative = inhibition, hits mostly inhibitors | Chromobox protein homolog 1 (Homo sapiens), P83916 | AlphaScreen HP1-beta / biotin-H3K9me3 peptide binding | AID 540317, 2011 | 390,000 compounds, 0.56% hits; note: nearly all actives have a fitted effect of over 70% in size
Target sequence (P83916 whole entry, looked up): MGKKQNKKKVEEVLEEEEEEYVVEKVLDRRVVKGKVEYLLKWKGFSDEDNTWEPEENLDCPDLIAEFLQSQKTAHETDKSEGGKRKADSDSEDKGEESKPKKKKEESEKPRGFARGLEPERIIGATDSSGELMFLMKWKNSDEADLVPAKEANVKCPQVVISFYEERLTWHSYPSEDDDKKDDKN
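HP1-beta protein (50 nM final) preincubated 30 min at room temperature with biotinylated H3(1-18)K9me3 peptide (50 nM) in PBS pH 7.4, 0.01% Tween-20, then compound added for 30 min. AlphaScreen streptavidin donor/nickel chelate acceptor beads (10 ug/mL final), 30 min dark, luminescence read.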
Sfp inh – qHTS Assay for Inhibitors of Bacillus subtilis Sfp phosphopantetheinyl transferase (PPTase) | 310,000 compounds, 3.5% hits | AID 1490, 2009 | Biochemical Sfp PPTase activity, qHTS | 4'-phosphopantetheinyl transferase ffp (Bacillus subtilis), Q9F4F7 | Potency, µM, for inactives: largest response in the series, negative = inhibition, hits mostly inhibitors;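 note: the enzyme is Sfp with the accession as filed and its product quenches rhodamine fluorescence; 0% = enzyme reaction without inhibitor and -100% = no enzyme wells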
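Reaction rates are the 30-min fluorescence difference (ex 525, em 598 nm) in wells containing 15 nM Sfp, 5 uM rhodamine-CoA and 12.5 uM BHQ-2-YbbR at pH 7.6 with 10 mM MgCl2.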
BAZ2B block – qHTS Assay for Inhibitors of BAZ2B. Bromodomain adjacent to zinc finger domain protein 2B (Homo sapiens), Q9UIF8. AlphaScreen BAZ2B-H3K14Ac peptide displacement. Potency, µM (series often up to 114 µM), inactives show top-dose activity change, negative = inhibition, most hits filed as inhibitors. 360,000 compounds, 4.4% hits. AID 504333, 2011; note: % is set by controls: 0 for no effect and ±100 for the full control effect; nearly all actives have a fitted effect of over 60% in size
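Compounds, titrated to a top concentration of 110 uM, were incubated 30 min at room temperature with preformed BAZ2B/acetyl-K14 H3 peptide complex (50 nM each). Proximity signal was measured by AlphaScreen after 20 min with beads.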
* marks the source's active call; other numbers are inactive results; u = inconclusive; x = not tested or not shown; [ ] = another dose, or the depositor's remark. An excerpt weighted towards active compounds, which were near 12% of everything screened. Calls come from the whole dose curve; as a rule, active = well fitted curve in the direction sought with a large enough effect; inconclusive = small, poorly fitted or top-dose-only effect, or another doubt; inactive = no such curve, though single readings can be large; an effect the other way counts as inactive or inconclusive. Potency is the fitted concentration of half-maximal effect.

SMILES	G9a block	JMJD2A Tudor inh	PLK1 PBD block	HP1b binding inh	Sfp inh	BAZ2B block
CCNC(=O)c1ccccc1SCC(=O)Nc1ccc(F)cc1	-33.8%	12.6µM*	9.47µM*	-7.2%	-12.0%	-24.8%
O=S(=O)(Nc1cc(O)cc2cccnc12)c1ccc(Cl)s1	x	79.4µM*	x	x	-25.0%	x
CCOc1cc(/C=C2\CN(C)C/C(=C\c3ccc(O)c(OCC)c3)C2=O)ccc1O	35.5µM*	56.2µM*	-9.3%	u	-11.4%	44.7µM*
CCOc1cccc2cc(C(=O)NCc3ccccc3)c(=N)oc12	-3.2%	1.0%	-2.1%	54.4%	-2.1%	0.2%
Cc1ccc(-n2c(SCC(N)=O)nnc2-c2ccc(S(=O)(=O)N3CCCCC3)cc2)c(C)c1	39.8µM*	u	-9.0%	6.8%	3.6%	-0.7%
Fc1ccc(CSc2nncn3c2cc2occc23)c(Cl)c1	u	-30.4%	x	-3.0%	x	u
O=C(Nc1ccncc1)c1ccccc1F	-3.5%	-5.3%[11.4 µM]	26.7µM*	4.2%	u	-18.2%
CC(C)Cc1cc(C(=O)Nc2sc3c(c2C#N)CCCC3)no1	-32.9%	19.0%	u	30.6%	-16.7%	48.5%
Cn1nnnc1SCC1=C(C(=O)O)N2C(=O)[C@@H](NC(=O)[C@@H](O)c3ccccc3)[C@@H]2SC1	u	x	x	x	-16.7%	x
CCN1C(=O)/C(=C\c2cccs2)C(C(=O)OC)=C1C	44.7µM*	56.2µM*	-7.9%	u	-1.2%	50.1µM*
Nc1ccc(O)c(C(=O)O)c1	3.16µM*	x	x	x	44.7µM*	x
CCOc1ccc(-c2cc3nc(C4CCN(C(=O)OC(C)(C)C)CC4)c(C(=O)Nc4ccc(C)c(F)c4)cn3n2)cc1	10.6%[59 µM]	-4.3%	x	45.2%	x	-10.4%
Cc1nnc(NCc2ccc(Cl)cc2)c2c1nnn2Cc1ccc(F)cc1	4.0%[59 µM]	-15.1%	x	10.6%	x	0.2%
Cc1cc(C)c2[nH]c(=O)c(CN(CC3CCCO3)C(=S)NCc3ccco3)cc2c1 (stereo not given)	21.7%[59 µM]	-10.8%	-12.0%	9.8%	-4.5%	14.6%
CCN(Cc1cccs1)c1ncnc2ccc(-c3ccc4c(c3)OCO4)cc12	x	-0.7%	x	x	x	x
COc1cc(OC)cc(C(=O)NCc2n[nH]c(=S)n2-c2ccccc2OC)c1	1µM*	10µM*	-11.4%	22.5%	u	4.1%
CN1CCN(NC(=O)c2cc(-c3cccc(Cl)c3)nc3ccccc23)CC1	u	-17.5%	1.1%	6.9%	-8.7%	-18.2%
O=C1c2ccccc2C(=O)N1c1ccccn1	x	-12.9%	x	40.4%	x	x
Cc1ccc(NS(=O)(=O)c2cccc(C(=O)NCC(c3ccco3)N3CCCCC3)c2)cc1 (stereo not given)	x	-32.8%	-8.5%	-0.8%	2.1%	u
